This passage reports inhibition results from PubChem BioAssay AID720700 (The Scripps Research Institute Molecular Screening Center, 2013).

Out of some 370,000 compounds screened, about 3,100 (0.84%) were called active. Cut-off read from the data, not from the text of the source: active = inhibition above about 9.5%; inactive = the rest. For the sample, actives were picked, then their nearest neighbours and some compounds at random.

The target in the assay is 1-phosphatidylinositol 4,5-bisphosphate phosphodiesterase gamma-1 (Homo sapiens) (UniProt P19174). The assay can be described thus: PLC-gamma1 enzyme inhibitors, primary screen, biochemical, fluorescence, purified enzyme (AID 720700). The settings on record: purified PLC-gamma1, fluorogenic substrate, at 12.2 µM, hits give high values.
1-phosphatidylinositol 4,5-bisphosphate phosphodiesterase gamma-1 (Homo sapiens), sequence (P19174 whole entry, looked up): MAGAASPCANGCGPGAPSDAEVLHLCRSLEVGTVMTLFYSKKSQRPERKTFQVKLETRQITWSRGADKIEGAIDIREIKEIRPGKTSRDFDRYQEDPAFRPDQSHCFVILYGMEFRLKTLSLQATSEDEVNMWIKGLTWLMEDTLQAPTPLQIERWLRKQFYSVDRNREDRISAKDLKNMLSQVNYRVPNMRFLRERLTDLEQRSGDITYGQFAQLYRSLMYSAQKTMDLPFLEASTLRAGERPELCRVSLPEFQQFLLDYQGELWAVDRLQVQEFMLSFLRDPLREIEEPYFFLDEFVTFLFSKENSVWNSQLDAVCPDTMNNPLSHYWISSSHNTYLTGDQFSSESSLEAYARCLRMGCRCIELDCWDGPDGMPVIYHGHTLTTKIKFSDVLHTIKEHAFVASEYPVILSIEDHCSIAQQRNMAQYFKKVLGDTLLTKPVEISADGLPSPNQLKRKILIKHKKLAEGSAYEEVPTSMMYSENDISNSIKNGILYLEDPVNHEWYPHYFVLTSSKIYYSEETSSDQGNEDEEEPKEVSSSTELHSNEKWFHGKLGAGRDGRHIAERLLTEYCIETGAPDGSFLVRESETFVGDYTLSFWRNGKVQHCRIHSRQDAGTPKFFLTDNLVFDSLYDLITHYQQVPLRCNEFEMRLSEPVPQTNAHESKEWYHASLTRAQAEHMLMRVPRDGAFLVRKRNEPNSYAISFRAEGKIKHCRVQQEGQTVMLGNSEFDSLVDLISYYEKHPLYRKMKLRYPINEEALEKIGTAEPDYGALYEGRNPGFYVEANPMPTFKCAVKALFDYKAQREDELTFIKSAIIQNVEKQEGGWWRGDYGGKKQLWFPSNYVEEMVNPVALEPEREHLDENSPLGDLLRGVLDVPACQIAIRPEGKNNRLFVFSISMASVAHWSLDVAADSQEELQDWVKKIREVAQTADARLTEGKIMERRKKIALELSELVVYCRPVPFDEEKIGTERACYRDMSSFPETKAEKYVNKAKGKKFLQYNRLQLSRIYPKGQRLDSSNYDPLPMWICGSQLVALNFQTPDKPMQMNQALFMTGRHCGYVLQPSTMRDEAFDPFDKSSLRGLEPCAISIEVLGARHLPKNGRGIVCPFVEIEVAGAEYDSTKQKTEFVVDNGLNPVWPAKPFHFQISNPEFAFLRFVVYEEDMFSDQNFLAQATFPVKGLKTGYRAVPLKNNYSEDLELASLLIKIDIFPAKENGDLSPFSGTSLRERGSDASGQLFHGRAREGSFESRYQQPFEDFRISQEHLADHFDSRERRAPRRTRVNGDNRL
In general, inhibition refers to the drop in the measured response relative to a control, in per cent. In the case of `O=C(NC(C(=O)NCCN1CCOCC1)C12CC3CC(CC(C3)C1)C2)C1CCCCC1` (configuration not stated), the inhibition is -1.07% (inactive).
With `CCOC(=O)[C@]12CCCC3=C1N(CCC3)C(=O)[C@@H](CC(=O)NCC13CC4CC(CC(C4)C1)C3)C2`, the inhibition was 0.85% (inactive).
Then `Cc1ccc(-n2ncc3c2CC(C)(C)CC3NC(=O)CCc2cnn(C)c2)cc1` (configuration not stated), with 13.8% (active).
In the case of `Cc1[nH]c(C)c(S(=O)(=O)N2CCN(c3cccc(C(F)(F)F)c3)CC2)c1C(=O)N1CCCC1` it was 0.67% (inactive); in that of `CC(C)CNS(=O)(=O)CC1NCCc2ccccc21` (configuration not stated), 1.24% (inactive); in that of `C=C(C)C1CC23C(=O)C4(C(=O)c5ccccc5)C[C@@]5(C)CCC(CC2C1(C)C)(C4=O)C35OC` (some centres not stated), -0.5% (inactive).
In the case of `CCOc1ccc(-n2c(SCC(=O)Nc3cc(C)c(NC(=O)c4ccccc4)cc3OC)nnc2-c2cccc(Cl)c2)cc1`, the inhibition is -13.8% (inactive).
In the case of `COc1ccc(C(=O)OCCN2CCN(C3CN(Cc4cn(Cc5ccccc5F)nn4)S(=O)(=O)C3)CC2)cc1OC` (configuration not stated) it was -0.1% (inactive).
Then `COC(=O)[C@]12C[C@H](CC(=O)NCc3cccc4ccccc34)C(=O)N(CCc3ccc(OC)c(OC)c3)C1=C[C@H](C1CCCC1)O[C@@H]2C`, with 4.89% (inactive); and `Oc1ccc(/C=C/c2c(F)cccc2F)c2cccnc12`, with -12.7% (inactive).
Then `Cc1ccc(C23CC4CC(CC(C(=O)NCC(=O)O)(C4)C2)C3)cc1`, with 9.87% (active).
With `COCCNC(=O)C(c1ccc(C)cc1)N(C(=O)CCC(=O)Nc1ccccn1)c1cccc(C)c1` (configuration not stated), the inhibition is 5.63% (inactive).
Then `O=C1N/C(=N\N=C\c2ccco2)SC1Cc1ccc(F)cc1` (configuration not stated), with 2.17% (inactive).
In the case of `O=S(=O)(NCCCN1CCOCC1)c1ccc(F)c(Cl)c1` it was -0.87% (inactive); in that of `Cc1cc(C(=O)NNC(=O)c2cccc(S(=O)(=O)N3CCOCC3)c2)c2ccccc2n1`, 1.34% (inactive).
In the case of `COCCN(C(=O)CCC(=O)Nc1nccs1)C(C(=O)NCCC(C)C)c1ccc(F)cc1` (configuration not stated) it was 3.17% (inactive); in that of `COCCNc1nc(N)c([N+](=O)[O-])c(N2CCCCCC2)n1`, 7.3% (inactive).
In the case of `O=C(N1CCOCC1)N1CC[C@H]2[C@H](CCCN2Cc2ccc(F)cc2)C1`, the inhibition is -1.67% (inactive).
Then `COc1ccc(C=C2CCC3C(CCCC34OCCO4)C2=O)cc1` (configuration not stated), with 3.51% (inactive).
Then `O=C(Nc1ccc(Br)cc1)OCCN1C(=O)CCC12CCC(c1ccccc1)CC2` (configuration not stated), with 4.23% (inactive); and `Cc1ccc(-c2cn(S(=O)(=O)c3cccc([N+](=O)[O-])c3)nc2N)cc1`, with 11.4% (active); and `COC(=O)[C@@]12CCCCC3=C1N(CCC3)C(=O)[C@H]2CC(=O)NCc1cccc2ccccc12`, with 3.71% (inactive).
For `O=C(Nc1ccc(S(=O)(=O)N2CCOCC2)cc1)c1ccc2ncsc2c1`, the inhibition is -4.28% (inactive).
Then `COc1ccc(S[C@]2(C(=O)N(C)C)CC(=O)N(c3ccc(OC)cc3)[C@@H]2c2ccc(OC)cc2)cc1`, with 3.67% (inactive); and `O=C(Nc1cccc(Cl)c1)OC1CC2CC1[C@H]1CCCCN1[C@H]2Cc1ccccc1` (some centres not stated), with -19.3% (inactive); and `COc1ccc(-n2c(SCC(=O)Nc3ccc(C)c(Cl)c3)nc3ccccc3c2=O)cc1`, with 5.06% (inactive).
Then `COCCN(C(=S)Nc1cccc(Cl)c1C)C(C)c1ccco1` (configuration not stated), with 4.95% (inactive); and `COC(CNC(=O)[C@H](Cc1ccccc1)NC1(C(=O)NC2CCCCC2)CCCCC1)OC`, with 0.41% (inactive); and `Cc1nc(CNc2ncnc3ccc(-c4ccc5c(c4)OCO5)cc23)cs1`, with -104% (inactive).
Then `CCC(NC(=O)C1C2C=CC3(CN(Cc4ccccc4)C(=O)C13)O2)c1ccccc1` (configuration not stated), with -2% (inactive); and `O=C(CSc1ncn[nH]1)N/N=C/c1ccc(F)cc1`, with 9.55% (active); and `COc1ccc(N2CCN(CCNS(=O)(=O)c3ccc(Cl)s3)CC2)cc1`, with -2.58% (inactive).
Regarding `COc1ccc(/C=C2\N=C3CCCN3C2=O)cc1`, the inhibition was 10.5% (active).
In the case of `O=C(c1ccncc1)N1CC[C@H]2[C@H](CCCN2Cc2ccc(F)cc2)C1` it was 2.52% (inactive); in that of `COc1ccc(NC(=O)CN2C(=O)C(c3ccccc3)=NC23CCCCCC3)cc1OC`, 1.88% (inactive); in that of `CNC(=O)n1ccc(C(=O)N2CCCCC2)n1`, 9.53% (active).
For the compound `COC(=O)[C@]12C[C@H](CC(=O)NCc3ccccc3)C(=O)N(CCC3=CCCCC3)C1=C[C@H](C(C)C)O[C@@H]2C1CC1`, the inhibition was 4.87% (inactive).
Then `C=CS(=O)(=O)N(Cc1nnn(Cc2ccccc2)c1Br)[C@H](C(=O)OC)C(C)C`, with 2.5% (inactive); and `Cn1c(=O)n(C)c2cc(NS(=O)(=O)c3ccc(F)cc3)ccc21`, with 0.25% (inactive); and `COc1ccc(C(=O)CC(=O)c2ccc(C)cc2)c(O)c1`, with -16% (inactive).
Regarding `O=C1Nc2ccccc2OC1CC(=O)N1CCCCCCC1` (configuration not stated), the inhibition was -0.62% (inactive).
In the case of `CCOC(=O)Nc1ccc2c(c1)N(C(=O)CCCl)c1ccccc1[S@]2=O` it was -0.45% (inactive).
In the case of `O=C(NCCCN1CCCCCC1)C1CC(=O)N(C2CCCC2)C1` (configuration not stated) it was -1.08% (inactive).
Then `CC(C)(C)c1ccc(C(=O)Nc2cc(Cl)c(Br)cc2C(=O)O)cc1`, with 11% (active); and `O=S1(=O)c2ccc(Br)cc2OC[C@@H](Cc2ccccc2)N1Cc1cn(Cc2ccco2)nn1`, with 6.61% (inactive).
As to `C=CCN1C(=O)[C@@H](CC(=O)NCCCOCCCC)[C@]2(C(=O)OCC)CCCCC/C=C/12`, the inhibition is -1.4% (inactive).
Then `CCCCNC(=O)C[C@H]1C[C@@]2(C(=O)OC)C(=C[C@H](COCc3ccccc3)O[C@@H]2C)N(Cc2ccc(Cl)cc2Cl)C1=O`, with 2.69% (inactive); and `CCn1c(SCC(=O)N2CCCC2=O)nc2ccccc21`, with 3.16% (inactive); and `CN1c2ccc(C=O)c3c(C=O)ccc(c23)N(C)C1(C)C`, with -156% (inactive).
Then `CC(CCN1CCC(C(O)(c2ccccc2)c2ccccc2)CC1)Oc1ccc(C(F)(F)F)cc1` (configuration not stated), with 6.64% (inactive).
In the case of `O=C1NC2(CCCCC2)N=C1c1ccccc1` it was 10.4% (active); in that of `Cc1ccc(Cn2cc(CN3[C@@H](CC(C)C)COc4ccc(Cl)cc4S3(=O)=O)nn2)cc1`, 1.86% (inactive).
Consider `C#CCN([C@H](C(=O)OC)C(C)CC)S(=O)(=O)c1ccccc1Br` (some centres not stated), for which the inhibition was -0.23% (inactive).
In the case of `CN(CCO)c1cccc2c1S(=O)(=O)N(Cc1cn(Cc3ccc(C(F)(F)F)cc3)nn1)Cc1ccccc1O2`, the inhibition was -12.9% (inactive).
In the case of `COCc1cc(C(C)=O)ccc1OC` it was 12.2% (active).
Then `O=C(CN1CCCc2ccccc21)NCc1ccc(F)cc1`, with -1.61% (inactive); and `COc1ccc(C2Nc3ccccc3C(=O)N2Cc2cccs2)cc1COc1c(C)cccc1C` (configuration not stated), with -106% (inactive).
Then `COc1ccccc1C(=O)N/C(=C/c1ccc2c(c1)OCO2)C(=O)Nc1cccc(C(=O)O)c1`, with -3.19% (inactive); and `COc1ccc(-n2c(SCC(=O)Nc3ccc4c(c3)OCCO4)nnc2-c2ccc(Cl)cc2)cc1`, with 2.18% (inactive); and `COC(=O)[C@]12C[C@H](CC(=O)N3CCOCC3)C(=O)N(Cc3ccc(Cl)cc3Cl)C1=C[C@H](C(C)C)O[C@@H]2C1CC1`, with -1.21% (inactive).
Turning to `O=C(O)c1ccc(Cn2c(=S)[nH]c3cc(Cl)ccc3c2=O)cc1`, the inhibition was 11% (active).
In the case of `C[C@H](C(=O)N(C)c1ccccc1)[C@@H](O)c1ccc(Cl)cc1` it was 0.47% (inactive); in that of `COc1ccc2c(C(C)c3ccc(N)cc3)cn(C)c2c1` (configuration not stated), 3.03% (inactive); in that of `COc1ccc(-n2c(COc3ccccc3)nnc2SCC(=O)Nc2ccc3c(c2)OCO3)cc1`, -1.32% (inactive).
Then `O=C(Nc1ccccc1Cl)/C(Cl)=C(\Cl)S(=O)c1ccccc1` (configuration not stated), with 12.4% (active).
Then `O=C(NCCC1=CCCCC1)C1CCN(S(=O)(=O)c2ccc(Cl)s2)CC1`, with -0.14% (inactive).
`Cc1ccc(S(=O)(=O)N2CCN(C(=O)Cc3sc(C)nc3-c3ccc(F)cc3)CC2)c(C)c1`: the inhibition is -4.71% (inactive).
Then `N#CCC[C@H]1CC[C@]2(CCCN(Cc3ccc(Cl)cc3)C2)O1`, with -3.24% (inactive); and `CCC(c1ccc(NC(=O)OC(C)(C)C)cc1)c1cc(OC)cc(OC)c1` (configuration not stated), with 1.5% (inactive); and `Cc1ccc(C(=O)N(Cc2ccccn2)CC2CCCO2)cc1` (configuration not stated), with 0.65% (inactive).
Then `O=S1(=O)c2c(cccc2N2CCSCC2)Oc2ccccc2CN1Cc1cn(Cc2ccc(F)cc2)nn1`, with -5.24% (inactive).
In the case of `CCOc1cccc(-c2nnc3sc(COc4ccc(OC)cc4)nn23)c1` it was 10.2% (active).
`CCOC(=O)[C@@]12CCC3=C1N(CCC3)C(=O)[C@H](CC(=O)N1CCN(C(=O)c3ccco3)CC1)C2`: the inhibition was -1.32% (inactive).
Turning to `COc1cccc(CNC(=O)CNS(=O)(=O)c2ccc3nc(C)sc3c2)c1OC`, the inhibition was 2.68% (inactive).
Then `CCCCC1S/C(=N/N=C/c2cccs2)NC1=O` (configuration not stated), with -0.02% (inactive).
Then `COc1ccc(CCNC(=O)COC(=O)Cc2ccccc2F)cc1`, with 10.7% (active).
Then `Cc1ccc(C(=O)C2CCN(CC(=O)NCCC(C)C)CC2)cc1`, with -6.25% (inactive); and `O=C(CSc1ccccc1)Nc1cccc(S(=O)(=O)N2CCCCC2)c1`, with 5.78% (inactive); and `CN(CC(=O)Nc1ccccc1Cl)C(=O)COc1cccc2c1OC(C)(C)C2`, with 11.8% (active).
Turning to `O=C(OCC(=O)N1CCN(c2ccccc2)CC1)c1ccc([N+](=O)[O-])s1`, the inhibition was -1.31% (inactive).
In the case of `CCOC(=O)Nc1ccc(NC(=O)OCC)cc1` it was 11.8% (active); in that of `N#Cc1ccc(OC[C@@H](O)CN2CCC(C(O)(c3ccccc3)c3ccccc3)CC2)c(F)c1`, 0.67% (inactive).
